The text below walks through data of PubChem BioAssay (NCI).

Molecules are shown by their SMILES. Compounds without any hit were thinned out: in the full panel of roughly 79,000, 15% have a hit. A number with no mark means an inactive call. Calls of active or inactive are those of the source. Cut-off read from the data, not from the text of the source: active = growth inhibition above about 70%; inactive = the rest.

The first experiment can be described thus: NCI Yeast Anticancer Drug Screen. Data for the rad18 strain (AID 177). The settings on record: S. cerevisiae rad18 mutant growth inhibition; at 11.0 µM; hits give high values. The procedure, abridged: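 Readout: growth inhibition vs vehicle controls. Cells: genetically altered yeast strain, DNA repair defect.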
In the case of `CSc1nnc(SC)nn1`, the growth inhibition is 12%.

Consider `COc1cc(/C=C2\CCC/C(=C\c3ccc(O)c(OC)c3)C2=O)ccc1O`, for which the growth inhibition was 3%. Take `CN(C)CCNC(=O)c1cccc2cc([N+](=O)[O-])ccc12`: the growth inhibition was 23%. Take `CCC(C)(C)c1ccc(Oc2cccc(C(=O)O)c2)cc1`: the growth inhibition is 17%.

With `CCCCCCSc1ncnc2[nH]ncc12`, the growth inhibition was 6%.

With `CC(=O)Nc1ccc(/C=C/[N+](=O)[O-])cc1`, the growth inhibition is 12%.

On to `CCOC(=O)c1[nH]n(-c2ccccc2)c(=O)c1C=NC(=S)C(N)=S`, for which the growth inhibition is 2%.

For the compound `CCCC(O)C1CC(C(C)C)CCC1C` (stereo unspecified), the growth inhibition is 2%. Consider `O=[n+]1c2ccccc2n([O-])c2cc(Br)ccc21`, for which the growth inhibition was 98% (active). Take `CN(C)CCNC(=O)c1cccc2c1Oc1c(cccc1[N+](=O)[O-])O2`: the growth inhibition is -5%.

Turning to `Nc1ncc(-c2ccc(Br)cc2)s1`, the growth inhibition was -16%. For `Cc1cc2cc3cc(C)c(N)cc3nc2cc1N`, the growth inhibition was -11%. Take `CC12C(=O)OC(=O)C(c3ccccc31)c1ccccc12`: the growth inhibition was -5%.

For `c1ccc2c(OCC3CO3)cccc2c1` (stereo unspecified), the growth inhibition was 86% (active). Still for that read-out and setting: the value for `CCOC(=N)c1ccc(O)c(OC)c1` was -3%; that for `Nc1cc(N)c(N=Nc2cccc3c(S(=O)(=O)O)cccc23)cc1N=Nc1cc([N+](=O)[O-])ccc1O` was -23%.

Consider `COC(=O)Oc1cc(Cl)c(Cl)cc1Cl`, for which the growth inhibition was 6%. Regarding `O=C(O)C1CC(c2ccccc2)=NN1c1ccccc1` (stereo unspecified), the growth inhibition was -12%.

For `COc1cc([C@@H]2c3cc4c(cc3[C@@H](Nc3ccc(NC(=O)c5cc([N+](=O)[O-])cn5C)cc3)[C@H]3COC(=O)[C@H]23)OCO4)cc(OC)c1O`, the growth inhibition was 27%. Same read-out and setting: the value for `O=C(O)c1ccccc1/C=N/N=C1c2ccccc2-c2ccccc21` was 2%; that for `O=C1CC(=O)c2ccccc21` was 7%. With `Nc1ncnc2c1ncn2C1OC(CO)CC1O` (stereo unspecified), the growth inhibition was 52%.

Staying with this experiment, now noted: S. cerevisiae rad18 mutant growth inhibition; at 33.0 µM; hits give high values.
As to `CS(=O)(=O)SCc1ccc([N+](=O)[O-])cc1`, the growth inhibition was 99% (active). On the same count and under the same terms, for `Cc1csc(=S)n1OC(=O)NC1CCCCC1` the value was 98% (active); for `CCOc1ccc(NC(=O)C2=C(C)NC(C)=C(C(=O)Nc3ccc(OCC)cc3)C2c2cccc([N+](=O)[O-])c2)cc1`, 45%; for `CC(C)(C)N=C(NO)c1ccccc1`, 38%.

Regarding `CCCCC/C(=C(\C#N)C(=O)OCC)c1ccccc1`, the growth inhibition is 8%. Same read-out and setting: the value for `O=C(NCCCl)Sc1ccc(Cl)cc1` was 44%.

In the case of `O=C1Nc2ccc(Br)cc2C1=Nc1ccc2c(c1)OCO2`, the growth inhibition is -44%.

Turning to `CCC(C)OC(=O)Nc1ccc(C)c(NC(=O)OC(C)CC)c1` (stereo unspecified), the growth inhibition is 6%.

Take `O=C(O)c1cc2ccc(Cl)cc2c(O)c1C1=CCCCC1`: the growth inhibition is 52%. `CN(C)Cc1cc(N=Nc2ccc(Cl)cc2)ccc1OC(=O)c1ccccc1`: the growth inhibition was 17%. For the compound `CN1CCN(C(=O)/C=C/C(=O)c2ccccc2)CC1`, the growth inhibition was 84% (active). The same measure, in the same setting: the value for `CCCC/C=C/C(C)(C(=O)OCC)C(=O)OCC` was 13%; that for `Cc1nc(-c2cc3cc([N+](=O)[O-])ccc3oc2=O)cs1` was 34%; that for `Cc1nc2ccccc2nc1NNc1ccccc1` was 30%. On to `CN(C)[C@@H]1C(=O)C(C(N)=O)=C(O)[C@@]2(O)C(=O)C3=C(O)c4c(O)cccc4C[C@H]3C[C@@H]12`, for which the growth inhibition is 95% (active). Still for that read-out and setting: for `COc1ccc(NC(=O)CC2SC(=Nc3ccccc3C)NC2=O)c([N+](=O)[O-])c1` (stereo unspecified) the value was 41%; for `COc1cc(O)c2c(c1O)C(=O)c1cc(C)ncc1C2=O`, 40%; for `CSc1nnc(SC)nn1`, 67%. On the same count and under the same terms, for `COc1cc(/C=C2\CCC/C(=C\c3ccc(O)c(OC)c3)C2=O)ccc1O` the value was 1%; for `CN(C)CCNC(=O)c1cccc2cc([N+](=O)[O-])ccc12`, 70% (active); for `CCC(C)(C)c1ccc(Oc2cccc(C(=O)O)c2)cc1`, 49%. For the compound `CCCCCCSc1ncnc2[nH]ncc12`, the growth inhibition is 1%. Same read-out and setting: for `CC(=O)Nc1ccc(/C=C/[N+](=O)[O-])cc1` the value was 25%. For `CCOC(=O)c1[nH]n(-c2ccccc2)c(=O)c1C=NC(=S)C(N)=S`, the growth inhibition is 67%.

Consider `CCCC(O)C1CC(C(C)C)CCC1C` (stereo unspecified), for which the growth inhibition was 9%. Same read-out and setting: for `O=[n+]1c2ccccc2n([O-])c2cc(Br)ccc21` the value was 99% (active); for `CN(C)CCNC(=O)c1cccc2c1Oc1c(cccc1[N+](=O)[O-])O2`, 13%; for `Nc1ncc(-c2ccc(Br)cc2)s1`, 91% (active). On the same count and under the same terms, the value for `Cc1cc2cc3cc(C)c(N)cc3nc2cc1N` was 67%. Still for that read-out and setting: for `CC12C(=O)OC(=O)C(c3ccccc31)c1ccccc12` the value was 0%. On to `c1ccc2c(OCC3CO3)cccc2c1` (stereo unspecified), for which the growth inhibition is 95% (active). The same measure, in the same setting: for `CCOC(=N)c1ccc(O)c(OC)c1` the value was 0%.

In the case of `Nc1cc(N)c(N=Nc2cccc3c(S(=O)(=O)O)cccc23)cc1N=Nc1cc([N+](=O)[O-])ccc1O`, the growth inhibition is -16%.

With `COC(=O)Oc1cc(Cl)c(Cl)cc1Cl`, the growth inhibition is 9%.

In the case of `O=C(O)C1CC(c2ccccc2)=NN1c1ccccc1` (stereo unspecified), the growth inhibition is 26%. Take `COc1cc([C@@H]2c3cc4c(cc3[C@@H](Nc3ccc(NC(=O)c5cc([N+](=O)[O-])cn5C)cc3)[C@H]3COC(=O)[C@H]23)OCO4)cc(OC)c1O`: the growth inhibition was 43%. On the same count and under the same terms, the value for `O=C(O)c1ccccc1/C=N/N=C1c2ccccc2-c2ccccc21` was -4%; that for `O=C1CC(=O)c2ccccc21` was 23%; that for `Nc1ncnc2c1ncn2C1OC(CO)CC1O` (stereo unspecified) was 82% (active).
